This is a sample that favours compounds with a hit; in the whole collection about 1.1% have one here.
HDAC3 inh – human HDAC3 inhibition | O15379 | recombinant HDAC3, fluorogenic peptide/trypsin coupled, fluorescence | inhibition, % at 8.3 µM | 320,000 tested, 0.15% active | AID 2718; in the data active = inhibition above about 26%, passing the limit was not always enough; inconclusive = no clear call, values can overlap the other calls
Keap1-Nrf2 PPI – disrupts human Keap1 binding to Nrf2 peptide; Q14145; Keap1 Kelch-Nrf2 peptide fluorescence polarization, 1536-well; 340,000 tested, 0.15% active; inhibition, % at 9.4 µM; in the data active = inhibition above about 12%; inconclusive = no clear call, values can overlap the other calls; inactive = below about 7.3%;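 note: human Keap1 Kelch domain with fluorescein labeled Nrf2 9mer peptide probe; 0% = neutral control wells and 100% = peptide positive control; higher means more block of Keap1 binding to Nrf2 peptide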
Target sequence (Q14145 whole entry, looked up, the tested form may be a part): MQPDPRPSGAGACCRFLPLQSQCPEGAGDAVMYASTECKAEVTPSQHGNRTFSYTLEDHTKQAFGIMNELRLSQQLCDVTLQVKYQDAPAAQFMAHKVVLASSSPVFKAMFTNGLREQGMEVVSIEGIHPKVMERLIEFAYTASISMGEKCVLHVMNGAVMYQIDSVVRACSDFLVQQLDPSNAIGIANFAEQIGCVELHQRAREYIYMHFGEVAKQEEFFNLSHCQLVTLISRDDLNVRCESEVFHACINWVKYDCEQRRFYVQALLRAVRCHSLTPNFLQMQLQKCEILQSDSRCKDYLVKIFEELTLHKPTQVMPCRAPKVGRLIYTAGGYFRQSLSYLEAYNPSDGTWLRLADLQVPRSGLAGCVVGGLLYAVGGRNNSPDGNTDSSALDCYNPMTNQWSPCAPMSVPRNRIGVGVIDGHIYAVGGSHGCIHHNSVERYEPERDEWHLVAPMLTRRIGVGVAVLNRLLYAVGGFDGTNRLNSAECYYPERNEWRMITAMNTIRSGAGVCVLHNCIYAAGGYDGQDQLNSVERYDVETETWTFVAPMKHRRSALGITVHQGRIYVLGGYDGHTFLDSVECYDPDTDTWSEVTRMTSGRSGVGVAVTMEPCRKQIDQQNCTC
N-glyco inh – blocks N-linked glycosylation in D54 reporter cells. AID 588692. reporter increase, % at 12.5 µM. 360,000 tested, 0.23% active. D54 ERlucT glycosylation luciferase reporter, 24 h; percent of 100 nM tunicamycin response;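 active = mean luciferase reporter signal, scaled so untreated is 0 and the glycosylation-blocking control 100, at or above a set limit in every replicate; inconclusive = mean reaches the limit but not every replicate does; inactive = mean below the limit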;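 note: luciferase carries N-glycosylation sites so blocking glycosylation raises the light; 0% = median of neutral control wells and 100% = median of 100 nM tunicamycin wells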
NSD2 HMT inh – blocks human histone methyltransferase NSD2 | O96028 | AID 743445 | NSD2 peptide methylation, AlphaScreen, 120 min | 310,000 tested, 0.54% active | inhibition, % at 12.5 µM; in the data active = inhibition above about 50%
C-LANA FP – inhibitors of KSHV LANA C-terminal domain DNA binding; MBP-C-LANA/FAM-LBS DNA binding, fluorescence polarization; inhibition, % at 9 µM; 340,000 tested, 0.078% active;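 active = highest replicate inhibition at or above 60% at 9 µM, even if other replicates fall short; inactive = all replicates below 60% inhibition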;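 note: 0% = neutral control wells and 100% = 4 µM acridine orange control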
Casp6 inh – caspase-6 (human) enzyme inhibition; P55212; purified caspase-6, Z-VEID-R110 cleavage fluorescence; inhibition, % at 12.5 µM; 350,000 tested, 0.53% active; AID 686996;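 active = mean inhibition across replicates at least about 35%, with every replicate also reaching that limit, limit read from the data; inconclusive = only one of the two criteria met; inactive = neither criterion met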;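 note: 0% = median of neutral control wells and 100% = no fluorescence left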
The depositor's hits bear a star; ? = inconclusive; nt = no result shown.

SMILES | HDAC3 inh | Keap1-Nrf2 PPI | N-glyco inh | NSD2 HMT inh | C-LANA FP | Casp6 inh
CCCCn1c(SCc2c(C)noc2C)nc2cc(S(N)(=O)=O)ccc21 | -9 | -2 | 40* | 0 | -8 | nt
Nc1ccc(N)c(C(=O)O)c1 | 2 | 7 | 4 | nt | 110* | nt
COc1cccc(NC(=O)N2CC(=O)N3[C@H](CO)[C@H](c4ccc(C#CC5CCCCC5)cc4)[C@@H]3C2)c1 | nt | nt | nt | nt | nt | 0
COc1cc(/C=C2\CC/C(=C\c3cc(OC)c(O)c(OC)c3)C2=O)cc(OC)c1O | 6 | -4 | -1 | 62* | -1 | 49*
CCOC(=O)[C@H]1[C@H]2COc3ccc(Cl)cc3[C@@H]2N2C(=O)CN(Cc3ccc(OC)cc3)C(=O)[C@@]12C | -1 | -6 | 0 | nt | -2 | 1
Cc1ccc(S(=O)(=O)NC2=C(N3CCN(Cc4ccccc4)CC3)C(=O)c3ccccc3C2=O)cc1 | 4 | -2 | 65* | 40 | 0 | 9
O=[N+]([O-])c1ccccc1-c1ccc(/C=N/n2cnnc2)o1 | 18 | -2 | 0 | 7 | 1 | nt
CO[C@H]1CN(C)C(=O)c2ccc(NS(=O)(=O)c3cccc(Cl)c3)cc2OC[C@@H](C)NC[C@H]1C | nt | nt | nt | nt | nt | 41*
COc1cc2c(cc1OC)C(=O)N1[C@H]3c4cc(C)ccc4OC[C@@H]3[C@H](c3ccccc3)[C@]1(C)C(=O)N2 | 8 | 0 | 52* | nt | 2 | 5
C(=N\Nc1nc2ccccc2[nH]1)/c1ccc2ncccc2c1 | 1 | -1 | 45* | nt | 1 | 0
COc1ccc(N=C2CCS(=O)(=O)c3sccc32)cc1 | 0 | 2 | 1 | 20 | 0 | 6
O=C(Nc1ccc(Cl)cc1)N[C@@H]1CC[C@@H](CCNC(=O)c2cc(Cl)cc(Cl)c2)O[C@H]1CO | nt | nt | nt | nt | nt | 5
CCOC(=O)[C@@H]1[C@H]2COc3cc(OC)ccc3[C@H]2N2C(=O)N(c3cccc(F)c3)C(=O)[C@]12C | 1 | 2 | 2 | nt | 1 | 51*
C=CCC[C@@H](Cc1ccc(F)cc1)C(=O)OC[C@@H]1CCCN1C(=O)[C@@H](CC=C)CC(=O)N(CCO)Cc1ccccc1 | 28* | -8 | -2 | nt | -1 | 1
O=C1C2C3C=CC(CC3)C2C(=O)N1c1nccs1 (stereo unspecified) | 2 | -3 | 1 | 27 | -1 | 67*
CCCNC(=O)[C@@H]1[C@@H](CO)[C@@H]2Cn3c(ccc(-c4ccccc4)c3=O)[C@@H]2N1CC1CC1 | nt | nt | nt | nt | nt | 54*
O=c1c(O[C@H]2O[C@@H](CO)[C@H](O)[C@@H](O)[C@@H]2O)c(-c2ccc(O)cc2)oc2cc(O)cc(O)c12 | 4 | -3 | 1 | nt | 1 | 23
Cc1cc(C(=O)N/N=C/c2ccc(Br)o2)n[nH]1 | 16 | -3 | 0 | 2 | 1 | 16
CCCc1cc(Nc2cccc(OCC)c2)n2ncnc2n1 | 7 | -3 | 3 | 0 | 0 | nt
COC(=O)[C@@]12CCCN1[C@H](c1ccc(-c3cccc(Cl)c3)c(OC)c1)[C@H]1C(=O)N(C)C(=O)[C@H]12 | 5 | -7 | 1 | nt | 1 | 0
CCOc1ccc(-n2c(C)cc(C(=O)CCl)c2C)cc1 | -5 | -2 | 41* | -3 | nt | 9
C[C@@H]1CCCCO[C@H](CN(C)C(=O)CCCN(C)C)[C@@H](C)CN([C@@H](C)CO)C(=O)c2cc(NC(=O)Nc3cccc4ccccc34)ccc2O1 | nt | nt | nt | nt | nt | -8
Cc1ccc(S(=O)(=O)N2CCCC2)cc1S(=O)(=O)N1CCCC1 | 3 | -6 | 1 | -3 | -3 | nt
O=C(O)C1=C(C2CCCCC2)C(=O)c2ccccc21 | nt | -2 | 0 | 0 | -2 | 0
CC(=O)N1CCOc2ccc(S(=O)(=O)NCc3ccc(F)cc3)cc21 | 0 | -1 | 1 | 1 | 1 | 40*
SMILES | HDAC3 inh | Keap1-Nrf2 PPI | N-glyco inh | NSD2 HMT inh | C-LANA FP | Casp6 inh
C[C@@H]1CN([C@@H](C)CO)S(=O)(=O)c2ccc(C#CC3CC3)cc2O[C@H]1CN(C)Cc1ccccn1 | nt | nt | nt | nt | nt | 0
Cc1ccc(-c2nc3ccc(Cl)cn3c2Cc2ccsc2)cc1 | nt | nt | -1 | nt | nt | 37*
CC1CCCN(CC(O)COC(c2ccccc2)c2ccccc2)C1 (stereo unspecified) | -8 | -2 | 0 | 2 | -1 | 38*
CNC(=O)c1cc(Cl)c(OC)c(OC)c1 | 3 | -4 | 4 | -1 | 0 | 3
COCC#Cc1cnc2c(c1)C(=O)N([C@@H](C)CO)C[C@H](C)[C@H](CN(C)C(=O)c1cccnc1)O2 | nt | nt | nt | nt | nt | 0
COc1ccc2c(c1)C(=O)N1[C@H]3c4cc(Br)ccc4OC[C@@H]3[C@H](c3ccccc3)[C@]1(C)C(=O)N2 | 4 | -8 | 37* | nt | 0 | nt
O=C(/C=C(\c1ccc(Cl)cc1)n1cncn1)c1ccc(Cl)cc1 | -1 | -2 | 27* | nt | 2 | -5
O=C(O)c1cccc2cccc(-c3c4ccc(=O)c(O)c-4oc4c(O)c(O)ccc34)c12 | nt | 7 | -2 | nt | 87* | 99*
S=c1[nH]nc(-c2ccccc2)n1/N=C/C=C/c1ccco1 | 7 | -2 | -1 | 6 | 0 | 13
Cn1c(-c2ccccc2)c(/C=N/NC(=O)c2ccc(O)cc2)c2ccccc21 | 2 | -12 | 54* | 1 | -3 | 0
O=C1C=C(NCCc2cc(Br)c(O)c(Br)c2)C(=O)c2ncccc21 | nt | -6 | -20 | 137* | 4 | 96*
COC(=O)C[C@H]1CC[C@H]2[C@H](COc3ccc(NC(=O)Nc4c(C)noc4C)cc3C(=O)N2C)O1 | nt | nt | nt | nt | nt | -2
COc1ccc(NC(=O)c2ccc(NC(=O)c3cccs3)cc2)cc1 | -5 | 0 | nt | -2 | 2 | -1
CCOc1ccc(Br)cc1C(=O)Nc1ccc(C(=O)NCC(C)C)cc1 | -4 | -6 | 115* | -1 | -1 | nt
O=C(O)c1ccc(NC2=C/C(=N/S(=O)(=O)c3ccccc3)c3ccccc3C2=O)cc1 | nt | 1 | 2 | nt | 2 | 99*
COc1ccccc1-n1c(CNC(=O)c2ccc(S(=O)(=O)N3CCCCC3)cc2)n[nH]c1=S | 5 | 4 | 2 | 1 | 2 | 40*
OC[C@H]1[C@H](c2ccc(-c3ccc(F)cc3)cc2)[C@@H]2CN(Cc3cccnc3)CCCCN12 | nt | nt | nt | nt | nt | 60*
O=C(O)c1cccc(-c2ccc(/C=c3/sc4nc5ccccc5n4c3=O)o2)c1 | 3 | -4 | 0 | 31 | 22 | 37*
CCn1c(SCC(=O)OCc2ccccc2)nc2c1c(=O)n(C)c(=O)n2C | 32* | 0 | 2 | 1 | 5 | nt
CCOC(=O)c1nn(-c2ccc(C)c(C)c2)c(=O)c2c(N)scc12 | 9 | -6 | -1 | 3 | -2 | nt
COc1cccc(-c2ccc3c(c2)O[C@H](CN(C)C(=O)C2CCC2)[C@@H](C)CN([C@@H](C)CO)S3(=O)=O)c1 | nt | nt | nt | nt | nt | 0
CCOC(=O)c1ccccc1NC(=O)COC(=O)C1CCN(S(=O)(=O)c2ccccc2C(=O)OC)CC1 | 2 | 1 | 3 | -3 | 3 | 60*
C=CCN(CC=C)C(=O)C1c2ccccc2Oc2ccccc21 | nt | nt | 3 | -8 | nt | -1
Cc1[nH]cnc1CN1CCc2c(c3ccccc3n2C)C1=O | 2 | -3 | 4 | nt | 0 | 81*
CC(C)(C)S(=O)(=O)N1C[C@@H]2CC/C=C\C/C(c3ccccc3)=C\2[C@H]1CCO | nt | -1 | 38* | nt | -1 | 2

High-throughput results: PubChem, Broad Institute
